Rows were chosen to be rich in hits. Some 2.3% of all compounds tested hit in one or more screens of this group.
MCL1-BIM inh = inhibitors of MCL1 binding to BIM-BH3, primary screen, biochemical, fluorescence polarization | Induced myeloid leukemia cell differentiation protein Mcl-1 (Homo sapiens), Q07820 | 0.68% of 320,000 active | GST-MCL1 / FITC-Bim-BH3 fluorescence polarization | inhibition, % at 10.9 µM;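 active means inhibition above the mean inhibition of all tested compounds plus 3 SD, set per campaign, cut at about 40% in these data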;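 further: 0% = DMSO wells and 100% = unlabeled Bim-BH3 peptide control; higher means more loss of mP so more displacement of Bim peptide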
Bim-Mcl-1 = inhibitors of Bim peptide binding to Mcl-1, primary screen, biochemical, bead-based flow cytometry, multiplex | Induced myeloid leukemia cell differentiation protein Mcl-1 (Homo sapiens), Q07820 | Bim peptide-Mcl-1 binding | inhibition, % at 10 µM | 0.1% of 190,000 active | AID 1009, 2008; in the data active means inhibition above about 40%;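 further: 0% = no compound tracer wells and 100% = peptide blocker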
Mcl1 Bid PPI = Mcl-1/Bid binding inhibitors, primary screen, biochemical, TR-FRET, 1536-well; inhibition, % at 21.7 µM; TR-FRET Mcl-1/Bid-Dy647 peptide binding; 0.97% of 220,000 active; AID 1021, 2008; Induced myeloid leukemia cell differentiation protein Mcl-1 (Homo sapiens), Q07820;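 active means compounds that cut the binding signal by more than half at the single screening dose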;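 further: His-tagged Mcl-1 with europium anti-His antibody binding Bid BH3 peptide; 0% = Mcl-1 plus peptide wells and 100% = peptide-only wells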
BCLXL inh = inhibitors of human Bcl-xL, primary screen, biochemical, fluorescence polarization, HTS; GST-Bcl-xL / FITC-Bim BH3 peptide fluorescence polarization; AID 2129, 2009; 0.7% of 320,000 active; inhibition, % at 10.9 µM;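 active means inhibition above the mean of all tested compounds plus 3 SD, cutoff set per campaign, cut at about 30% in these data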;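 further: 0% = DMSO wells and 100% = unlabeled Bim-BH3 peptide competitor; inhibitors lower millipolarization by displacing the labeled peptide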
GLD-1 TGE inh = GLD-1/TGE RNA complex disruptors, primary screen, biochemical, fluorescence polarization; 0.44% of 320,000 active; inhibition, % at 5.96 µM; purified GLD-1 + fluorescein TGE RNA; AID 2280, 2010;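 active means percent inhibition above a per-plate cutoff, the plate mean of test compounds plus 3 SD, cut at about 30% in these data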;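 further: 0% = DMSO wells with GLD-1 and probe and 100% = wells lacking GLD-1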
Target sequence (Q17339 whole entry, looked up): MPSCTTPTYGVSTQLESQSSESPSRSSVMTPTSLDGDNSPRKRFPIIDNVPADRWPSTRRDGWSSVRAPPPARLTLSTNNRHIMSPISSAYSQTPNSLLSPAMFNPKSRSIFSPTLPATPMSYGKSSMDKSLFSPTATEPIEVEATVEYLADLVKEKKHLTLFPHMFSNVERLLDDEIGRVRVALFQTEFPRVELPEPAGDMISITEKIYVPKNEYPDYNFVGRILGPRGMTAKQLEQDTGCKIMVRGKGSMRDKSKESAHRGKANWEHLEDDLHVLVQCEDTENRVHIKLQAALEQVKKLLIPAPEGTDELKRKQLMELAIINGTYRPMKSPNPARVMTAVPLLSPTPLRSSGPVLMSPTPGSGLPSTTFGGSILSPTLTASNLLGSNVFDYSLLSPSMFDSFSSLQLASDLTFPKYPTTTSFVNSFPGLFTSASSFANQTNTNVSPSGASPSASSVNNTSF
Mcl1-Noxa inh = Mcl-1/Noxa binding inhibitors, primary screen, biochemical, TR-FRET, 1536-well; TR-FRET Mcl-1/Noxa peptide binding, 2 h; inhibition, % at 21.7 µM; 1.5% of 220,000 active; AID 1022, 2008;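 active means compounds that cut the protein-peptide binding signal by more than 50% relative to plate controls in a single-dose test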;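 further: His-tagged Mcl-1 with rhodamine Noxa BH3 peptide and terbium anti-His antibody; 0% = Mcl-1 plus Noxa peptide wells and 100% = peptide-only wells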
* hit, by the source's call; . = no result shown.

SMILES	MCL1-BIM inh	Bim-Mcl-1	Mcl1 Bid PPI	BCLXL inh	GLD-1 TGE inh	Mcl1-Noxa inh
CC(C)(C)c1cc[n+](-c2nc([O-])sc2C=O)cc1	19	-8	-8	19	2	5
COc1ccc(Cn2nnnc2C(c2ccc(N(C)C)cc2)N2CCC(C(N)=O)CC2)cc1 (stereo not drawn)	14	0	-42	5	-6	54*
COc1cc(CN2CCN(Cc3ccc(C(F)(F)F)cc3)CC2)cc(OC)c1OC	0	.	.	0	12	.
Oc1[nH]c2ccccc2c1N=Nc1ccc(F)cc1	-191	0	-15	-70	-27	17
Cc1ccc(CNC(=O)c2ccc(-n3cccc3)cc2)cc1	.	3	-61	.	.	81*
COc1ccccc1N1CCN(/N=C/c2cc(OC)c(O)c(OC)c2)CC1	22	-7	-49	25	-1	54*
Cc1ccccc1NC(=O)/C(C#N)=C\c1cccnc1	-23	-2	-35	-16	2	10
CN(C)c1ccc(-c2nnc(-c3ccc(S(=O)(=O)C(F)F)cc3)o2)cc1	12	1	73*	16	3	27
Cc1cc(/C=C2\C(=N)N3N=C(c4ccco4)SC3=NC2=O)c(C)n1Cc1ccccc1	2	.	-54	-2	-4	63*
Nc1ccc(S(=O)(=O)N2CCC(Cc3ccccc3)CC2)cc1	0	.	.	-1	-3	.
CC(C)[n+]1ccn(C2=C([O-])c3ccccc3C(=O)/C2=N\S(=O)(=O)c2ccccc2)c1	5	.	84*	4	4	-1
Cn1c(=S)[nH]c2scc(-c3cccs3)c2c1=O	.	0	-47	.	.	64*
COc1ccc(NC(=O)CSc2nnc(-c3cc(C)[nH]n3)n2N)cc1	-4	.	.	-1	1	.
COc1ccc(/C=N/n2c(C)nc3ccccc3c2=O)cc1OC	6	.	.	3	6	.
COC(=O)c1cc(S(=O)(=O)NCCc2sccc2C)c[nH]1	-4	.	.	-1	-13	.
CC1CN(c2nnc(NC(=O)c3ccccc3)s2)CC(C)O1 (stereo not drawn)	-10	-5	-12	-3	3	14
N#CCCN(Cc1cccs1)C(=O)c1ccc(Cl)cc1	1	.	-3	1	-3	11
O=C(Nc1ccccc1C(=O)Nc1ccncc1)c1cccc([N+](=O)[O-])c1	8	.	.	5	0	.
COc1ccc(S(=O)(=O)N2CCOCC2)cc1C(=O)NCC(c1ccco1)N1CCCC1 (stereo not drawn)	1	.	.	3	3	.
O=C(Nc1nc(-c2ccco2)c(-c2ccco2)s1)C1CC(=O)N(c2ccc3c(c2)OCCO3)C1 (stereo not drawn)	12	5	19	8	-1	75*
O=C(N/N=C/c1sc2ccccc2c1O)c1cccc2ccccc12	-40	-6	-34	-20	-44	-13
NC(=O)c1c(NC(=O)CSc2nnc(-c3ccco3)n2-c2ccccc2)sc2c1CCC2	29	2	-54	8	3	88*
CCCCOc1ccc(C(=O)NCCC(=O)NCCCC(=O)OCC)cc1	1	.	94*	0	0	3
COc1ccc(OC)c(/C=N/N(C)c2ccccc2)c1	-6	1	-25	0	10	18
O=[N+]([O-])c1ccc2[nH]c(O)c(N=Nc3ccc(F)cc3)c2c1	-3	.	.	2	29	.
COCC(=O)Nc1ccc(C(=O)Nc2ccccc2Cl)cc1	4	-1	1	1	1	-13
CC(=O)c1ccc(OCC(O)CN2CCOCC2)cc1 (stereo not drawn)	-1	-2	11	4	3	64*
O=C(Nc1cccc(C(F)(F)F)c1)Oc1ccccc1N1CCOCC1	1	.	-28	0	0	2

High-throughput results from PubChem.
